Bioassay records as filed in PubChem.
ABCB6 inh 2: inhibitors of human ABC transporter ABCB6. Q9NP58. K562-ABCB6 porphyrin accumulation, flow cytometry, 1 h; stronger effect = lower value. fluorescence ratio to DMSO, % at 10 µM. 360,000 compounds, 0.19% hits. AID 602162;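 active means fluorescence ratio to DMSO below 75%, the collection mean minus 3 SD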;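 further: signal is porphyrin accumulated inside mitochondria; lower ratio means ABCB6 inhibition with less porphyrin fluorescence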
iPSC survival up: increases survival of single human iPS cells; hiPSC single-cell survival, ATPlite luminescence; 100% = ROCK inhibitor wells, 0% = DMSO; survival enhancement, % at 20 µM; 360,000 compounds, 0.044% hits; in the data active means survival enhancement above about 18%;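 further: cells exposed to compounds for 16 hours before the ATP read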
NRP1-CendR mod: NRP-1/CendR interaction modulation | FAM-RPARPAR peptide binding to NRP-1, fluorescence polarization | AID 602438 | 360,000 compounds, 0.85% hits | inhibition, % at 25 µM | O14786;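 active means inhibition or corrected inhibition above about 18%, plus a signal ratio from 0.5 to 1.5, limit read from the data, passing the limit was not always enough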
Target sequence (O14786 whole entry, looked up): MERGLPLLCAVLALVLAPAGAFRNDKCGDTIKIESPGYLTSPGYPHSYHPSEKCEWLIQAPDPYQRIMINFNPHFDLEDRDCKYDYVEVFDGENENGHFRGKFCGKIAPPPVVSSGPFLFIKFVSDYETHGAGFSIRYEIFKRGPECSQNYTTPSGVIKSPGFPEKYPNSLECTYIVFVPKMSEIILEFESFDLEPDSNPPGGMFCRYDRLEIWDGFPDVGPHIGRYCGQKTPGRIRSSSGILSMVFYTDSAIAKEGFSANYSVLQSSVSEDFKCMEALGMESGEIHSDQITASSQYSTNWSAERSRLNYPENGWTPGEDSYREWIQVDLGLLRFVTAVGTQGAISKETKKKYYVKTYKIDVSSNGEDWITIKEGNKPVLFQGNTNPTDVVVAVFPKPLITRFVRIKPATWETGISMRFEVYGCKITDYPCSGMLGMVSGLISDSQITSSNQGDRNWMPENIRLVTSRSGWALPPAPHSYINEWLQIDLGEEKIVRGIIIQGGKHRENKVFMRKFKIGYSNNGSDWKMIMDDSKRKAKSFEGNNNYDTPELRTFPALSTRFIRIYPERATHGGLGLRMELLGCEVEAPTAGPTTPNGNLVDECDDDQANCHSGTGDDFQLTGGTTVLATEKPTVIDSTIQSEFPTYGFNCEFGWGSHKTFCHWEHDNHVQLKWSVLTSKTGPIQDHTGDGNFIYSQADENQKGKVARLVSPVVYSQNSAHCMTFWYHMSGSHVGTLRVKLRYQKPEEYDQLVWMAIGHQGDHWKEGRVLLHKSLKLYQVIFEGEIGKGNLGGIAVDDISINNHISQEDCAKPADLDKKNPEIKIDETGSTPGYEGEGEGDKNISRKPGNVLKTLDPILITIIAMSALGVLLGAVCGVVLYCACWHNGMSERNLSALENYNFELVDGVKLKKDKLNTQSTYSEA
ARNT-TACC3 inh: ARNT/TACC3 interaction disruption; inhibition, % at 9.99 µM; 390,000 compounds, 0.66% hits; AlphaScreen His-ARNT PAS-B/GST-TACC3 binding, luminescence; TACC3 fragment carries E629A point mutation; AID 623870;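 active means mean inhibition of replicates at least 50% and at least half of replicates each reaching 50%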
GSIS activator: GLuc luminescence reporter in INS-1E cells, primary screen for activators of glucose-dependent secretion of insulin; INS-1E GLuc reporter insulin secretion, 2-3 h; 370,000 compounds, 0.61% hits; activation, % at 16.6 µM; AID 743287;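 active means lowest replicate activation of at least 40%, so every replicate reaches that level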
Numbers stand for hits. An excerpt weighted towards active compounds, which were near 1.8% of everything screened.

Results for CN(C)CCn1c(=O)n(-c2ccc(F)cc2)c(=O)c2c3c(sc21)CCCCC3 ?
ABCB6 inh 2: inactive; iPSC survival up: inactive; NRP1-CendR mod: 35; ARNT-TACC3 inh: inactive; GSIS activator: inactive

How did CCCCCCSc1cccc(-c2nc3ccc(C)cn3c2NC2CCCCC2)c1 do in these assays?
ABCB6 inh 2: inactive; iPSC survival up: inactive; NRP1-CendR mod: inactive; ARNT-TACC3 inh: inactive; GSIS activator: inactive

Results for CC=Cc1ccc2n(c1=O)C[C@@H]1[C@@H](CO)[C@H](C(=O)NCC)N(CC3CCOCC3)[C@H]21 (mixture of isomers) ?
GSIS activator: inactive

What do the screens show for `COc1ccc(C(=O)O)cc1S(=O)(=O)N1CCCc2ccccc21`?
ABCB6 inh 2: inactive; iPSC survival up: inactive; NRP1-CendR mod: inactive; ARNT-TACC3 inh: 11; GSIS activator: inactive

How did Cc1ccn(CCC(=O)N2CCc3ccccc32)n1 do in these assays?
ABCB6 inh 2: inactive; iPSC survival up: inactive; NRP1-CendR mod: 20; ARNT-TACC3 inh: inactive; GSIS activator: inactive

Results for COc1ccc(C(=O)NC2CCN(C(=S)Nc3ccccc3C)CC2)cc1 ?
ABCB6 inh 2: inactive; iPSC survival up: inactive; NRP1-CendR mod: 19.0; ARNT-TACC3 inh: inactive; GSIS activator: inactive

How did CCOc1ccc(C(=O)NC2CCN(C(=S)NCc3ccco3)CC2)cc1 do in these assays?
ABCB6 inh 2: inactive; iPSC survival up: inactive; NRP1-CendR mod: 25.5; ARNT-TACC3 inh: inactive

How did Cn1cnc([N+](=O)[O-])c1NC(C)(C)C do in these assays?
ABCB6 inh 2: inactive; iPSC survival up: inactive; NRP1-CendR mod: 29; ARNT-TACC3 inh: inactive

What do the screens show for `C=C1[C@@H](O)[C@H](CC(C)C)N(Cc2ccccc2Br)S1(=O)=O`?
ABCB6 inh 2: inactive; iPSC survival up: inactive; NRP1-CendR mod: inactive; ARNT-TACC3 inh: inactive; GSIS activator: 45

Results for COc1ccc(S(=O)(=O)N(C)Cc2ccc3c(c2)OCCO3)cc1 ?
ABCB6 inh 2: inactive; iPSC survival up: inactive; NRP1-CendR mod: inactive; ARNT-TACC3 inh: inactive; GSIS activator: inactive

Results for C[C@@H]1CN([C@H](C)CO)C(=O)c2cc(NS(=O)(=O)c3cccs3)ccc2O[C@@H](C)CCCCO[C@@H]1CN(C)S(C)(=O)=O ?
GSIS activator: inactive

Results for COc1ccc(/C=N/NC(=O)c2nn(-c3ccccc3)c(=O)c3c(N)scc23)cc1 ?
ABCB6 inh 2: inactive; iPSC survival up: inactive; NRP1-CendR mod: inactive; ARNT-TACC3 inh: inactive

Results for CCCNC(=O)N(C)C[C@H]1Oc2cc(-c3cncnc3)ccc2S(=O)(=O)N([C@H](C)CO)C[C@@H]1C ?
ARNT-TACC3 inh: inactive; GSIS activator: inactive

Results for CC(=O)Nc1ccc(NC(=O)C(C)OC(=O)/C=C/c2cn(-c3ccccc3)nc2-c2cccnc2)cc1 (centres undefined) ?
ABCB6 inh 2: inactive; iPSC survival up: inactive; NRP1-CendR mod: inactive; ARNT-TACC3 inh: inactive; GSIS activator: 392

Results for Cc1cccc2sc(NC(=O)CN3C(=O)C4CC=CCC4C3=O)nc12 (centres undefined) ?
ABCB6 inh 2: inactive; iPSC survival up: inactive; NRP1-CendR mod: 32.5; ARNT-TACC3 inh: inactive; GSIS activator: inactive

Results for O=C(Cn1cnc2c(OCc3ccccc3)ncnc21)NCc1ccccn1 ?
ABCB6 inh 2: inactive; iPSC survival up: inactive; NRP1-CendR mod: inactive; GSIS activator: 41

Results for COc1ccc(NC(=O)Nc2ccc3c(c2)C(=O)N([C@@H](C)CO)C[C@@H](C)[C@@H](CN(C)C(=O)Nc2c(C)noc2C)OCCCC[C@@H](C)O3)cc1 ?
ARNT-TACC3 inh: inactive; GSIS activator: inactive

What do the screens show for `CN(C)/N=C/c1ccc(Sc2ccc([N+](=O)[O-])cc2[N+](=O)[O-])o1`?
ABCB6 inh 2: inactive; iPSC survival up: inactive; NRP1-CendR mod: 33; ARNT-TACC3 inh: inactive; GSIS activator: inactive

Results for COc1ccc2c3c(n(C)c2c1)[C@@H](CO)N(C(=O)c1cnccn1)CC31CN(C(=O)c2ccncc2)C1 ?
GSIS activator: inactive

How did CCCN1[C@@H]2Cn3c(ccc(-c4ccccc4F)c3=O)[C@H]1[C@@H](C(=O)NCc1ccccn1)[C@@H]2CO do in these assays?
GSIS activator: inactive

What do the screens show for `c1coc(CNc2ncnc3[nH]ncc23)c1`?
ABCB6 inh 2: inactive; iPSC survival up: inactive; NRP1-CendR mod: inactive; ARNT-TACC3 inh: inactive; GSIS activator: inactive

How did COC(=O)C1=C(C)N(Cc2ccccc2C(F)(F)F)C(=NCc2ccc3c(c2)OCO3)NC1c1cccc(F)c1 (centres undefined) do in these assays?
GSIS activator: 49

Results for COc1ccc(-c2ncncc2-c2ccc(OC)c(OC)c2)c(O)c1 ?
ABCB6 inh 2: inactive; iPSC survival up: inactive; NRP1-CendR mod: inactive; ARNT-TACC3 inh: inactive; GSIS activator: inactive

What do the screens show for `O=C(Cn1cnc2c(OCc3ccccc3)ncnc21)N[C@H](CO)Cc1cc2ccccc2[nH]1`?
ABCB6 inh 2: inactive; iPSC survival up: inactive; NRP1-CendR mod: inactive; ARNT-TACC3 inh: inactive; GSIS activator: 49

How did c1ccc2c(Cn3ccnc3)c[nH]c2c1 do in these assays?
ABCB6 inh 2: inactive; iPSC survival up: inactive; NRP1-CendR mod: inactive; ARNT-TACC3 inh: inactive

How did Cc1ccnc(N2C(=O)c3cccc4c([N+](=O)[O-])ccc(c34)C2=O)c1 do in these assays?
ABCB6 inh 2: inactive; iPSC survival up: inactive; NRP1-CendR mod: 36; ARNT-TACC3 inh: inactive; GSIS activator: inactive

How did CCOC(=O)c1c2ccc(OCC(=O)NN)cc2n2ccccc12 do in these assays?
ABCB6 inh 2: inactive; iPSC survival up: inactive; NRP1-CendR mod: 26.4; ARNT-TACC3 inh: inactive; GSIS activator: inactive

What do the screens show for `CCS(=O)(=O)N1[C@H](CO)[C@@H](c2ccccc2)C12CN(C(=O)C1CC1)C2`?
GSIS activator: inactive

What do the screens show for `COc1ccc(/C=C2\C(=O)OCc3cc(OC)c(OC)cc32)cc1OC`?
ABCB6 inh 2: inactive; iPSC survival up: inactive; NRP1-CendR mod: 25; ARNT-TACC3 inh: inactive; GSIS activator: 103

What do the screens show for `CN(C)c1ccc(/C=N/NC(=O)Cn2nnc3ccccc32)cc1`?
ABCB6 inh 2: inactive; iPSC survival up: inactive; NRP1-CendR mod: inactive; ARNT-TACC3 inh: inactive; GSIS activator: inactive

What do the screens show for `O=C(COc1nncc2ccccc12)NCC(F)(F)F`?
ABCB6 inh 2: inactive; iPSC survival up: inactive; NRP1-CendR mod: inactive; GSIS activator: 44

Results for C[C@@H]1CN([C@@H](C)CO)C(=O)c2cc(N(C)C)ccc2O[C@@H](C)CCCCO[C@@H]1CN(C)C(=O)Nc1ccc(C(F)(F)F)cc1 ?
GSIS activator: inactive

What do the screens show for `O=C(COc1nncc2ccccc12)Nc1c(F)c(F)c(F)c(F)c1F`?
ABCB6 inh 2: inactive; iPSC survival up: inactive; NRP1-CendR mod: inactive; ARNT-TACC3 inh: inactive; GSIS activator: inactive

What do the screens show for `CCOc1ccc(C(=O)NC(C(=O)NCCc2ccc(OC(F)F)cc2)C(C)C)cc1` (centres undefined)?
ABCB6 inh 2: inactive; iPSC survival up: inactive; NRP1-CendR mod: 23; ARNT-TACC3 inh: inactive; GSIS activator: inactive

Results for CO[C@@H]1CN(C)C(=O)c2cc(NC(=O)C3CCCC3)ccc2OC[C@@H](C)N(S(=O)(=O)c2ccc(Cl)cc2)C[C@H]1C ?
ARNT-TACC3 inh: inactive

How did Cc1nnc(NC(=O)c2ccc(S(=O)(=O)N3CC(C)OC(C)C3)cc2)o1 (centres undefined) do in these assays?
ABCB6 inh 2: inactive; iPSC survival up: inactive; NRP1-CendR mod: inactive; ARNT-TACC3 inh: 64; GSIS activator: inactive
